# This is a sample that favours compounds with a hit; in the whole collection about 2.5% have one here.
# ANO1 activ – activators or potentiators of mouse TMEM16A chloride channel | HEK293 TMEM16A/YFP-H148Q/I152L, iodide quench fluorescence; hits give low values | Q8BHY3 | 340,000 tested, 0.3% active | B-score at 10 µM | AID 623877;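 active = fluorescence-ratio B-score plate-corrected deviation score at least 3 library SD below zero, with starting fluorescence score within 5 deviations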;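 note: channel opened by trigger with iodide after compound preincubation; score built on the fluorescence ratio of max minus min over baseline; more negative score means more quench and so TMEM16A activation or potentiation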
# Jurkat NFkB inh – inhibitors of the PMA/ionomycin-induced NF-kB reporter in Jurkat cells | inhibition, % at 4 µM | PMA/ionomycin-induced NF-kB luciferase reporter, luminescence | AID 435003 | 330,000 tested, 0.53% active; in the data active = inhibition above about 50%
# aSyn 5UTR inh – 5' untranslated region of α-synuclein, MLPCN primary screen. alpha-synuclein 5'UTR reporter, inhibitor activity. inhibition, % (tested at 7.5 µM). 300,000 tested, 0.82% active; in the data active = inhibition above about 60%;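 note: H4 neuroglioblastoma cells stably carrying SNCA 5'UTR luciferase fusion; 0% = DMSO wells and 100% = positive control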
# KLF5 inh – kruppel-like factor 5 inhibition; DLD-1 KLF5 promoter-luciferase reporter, luminescence; inhibition, % at 5 µM; 290,000 tested, 0.23% active;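 active = inhibition above a per-plate limit of that plate's mean compound inhibition plus 3 SD, cut at about 60% in these data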;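 note: 0% = DMSO wells and 100% = LY294002 at 200 µM; higher means less KLF5 promoter-driven luciferase light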
# 697 NFkB inh – inhibitors of the PMA/ionomycin-induced NF-kB reporter in 697 B cells | 697 B-cell NF-kB luciferase reporter, 16 h | 330,000 tested, 0.33% active | AID 435022 | inhibition, % at 4 µM; in the data active = inhibition above about 35%
# TMEM16A inh – mouse TMEM16A channel inhibition, primary screen | Q8BHY3 | HEK293 TMEM16A/YFP iodide influx fluorescence, ionomycin | normalized B-score (activity score, 25-100; higher = stronger inhibition) at 10 µM | 310,000 tested, 1.2% active;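 active = ratio plate-corrected score three or more library SD toward inhibition, starting fluorescence score within five deviations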;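 note: score derived from kinetic fluorescence span divided by baseline fluorescence per well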
# Jurkat NFkB conf – lowers PMA/ionomycin-induced NF-kB signal in Jurkat cells. Jurkat NF-kB luciferase, 16 h. AID 435020. 2,700 tested, 27% active. inhibition, % at 4 µM. shares compounds with Jurkat NFkB inh;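 active = inhibition reaching about 45% at 4 µM in either replicate, limit read from the data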;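 note: plate controls were PMA/ionomycin stimulated DMSO wells for no effect and unstimulated DMSO wells for full effect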
# 697 NFkB conf – inhibitors of the PMA/ionomycin-induced NF-kB reporter in 697 B cells, retest; 2,000 tested, 35% active; shares compounds with 697 NFkB inh; AID 449746; inhibition, % at 4 µM; 697 B-cell NF-kB luciferase, 16 h; in the data active = inhibition mostly above about 28%, no sharp cut-off; inactive = mostly below about 22%
# * marks the source's active call; other numbers are inactive results; i = inactive; nt = no result given.
SMILES,ANO1 activ,Jurkat NFkB inh,aSyn 5UTR inh,KLF5 inh,697 NFkB inh,TMEM16A inh,Jurkat NFkB conf,697 NFkB conf
Cc1cc(C(=O)COC(=O)C23CC4CC(CC(O)(C4)C2)C3)c(C)n1C,i,-47,nt,nt,-28,nt,nt,nt
O=C(Nc1ncc(Cc2ccccc2)s1)c1cccs1,nt,-173,21,-172,-326,i,-116,-248
COc1cccc(NC(=O)CN(C)C(=O)c2cccc(S(=O)(=O)Nc3ccccc3OC)c2)c1,i,6,nt,nt,8,nt,nt,nt
CC1CCCN(c2ccc([N+](=O)[O-])cc2C(=O)c2ccccc2)C1 (configuration not stated),i,51*,84*,42,35*,i,40,30*
COc1ccc([C@H]2CC(=O)C=C(c3ccc4cc[nH]c4c3)C2)cc1,i,12,nt,nt,0,nt,nt,nt
O=C1/C(=C\c2ccco2)SC(=S)N1c1ccccc1,i,-8,-50,-31,-5,i,nt,nt
CC(C)OC(=O)c1sc2nc(-c3ccccc3)ccc2c1N,i,-290,1,-78,-276,i,-8,-81
Cc1nc(NCc2ccco2)c2c(C)c(C)sc2n1,i,70*,-177,3,-281,i,58*,-43
O=C(CCN1C(=O)/C(=C/c2ccccc2Cl)SC1=S)NCCCN1CCOCC1,i,-2,-16,-38,-13,i,nt,nt
Cc1ccc(OCCN2CCN(c3ncnc4sc(C)c(C)c34)CC2)cc1,i,67*,-4,-9,43*,i,66*,56*
Cc1cc(N2CCOCC2)n2ncc(-c3ccc(Cl)cc3)c2n1,i,-157,nt,-101,-361,i,-24,-230
CCN(CC)C(=O)Oc1ccc2ccccc2c1Br,i,-58,-44,-39,-302,i,nt,-253
Cc1cc(N2CCN(c3nc4ccccc4s3)CC2)n2ncnc2n1,i,62*,-42,-25,54*,i,54*,42*
Cc1ccnc(NC(=O)C2CCN(S(=O)(=O)c3ccc(C)c(C)c3)CC2)c1,i,-33,-81,nt,8,i,nt,nt
COc1cccc(CNc2nc3ccccc3n2C)c1O,i,-124,-94,-98,-52,i,nt,nt
COc1ccc(N(Cc2cc3ccccc3[nH]c2=O)S(=O)(=O)c2ccc(OC)cc2)cc1,i,7,-64,-7,-24,i,nt,nt
Cc1cc(C)c2sc(NC(=O)C3=COCCO3)nc2c1,i,-170,-40,-203,-163,i,10,nt
CC(=O)c1c(C)[nH]c(C(=O)OCC(=O)Nc2ccc(C)cc2[N+](=O)[O-])c1C,i,62*,-26,-33,48*,i,69*,27
Cc1ccc(C2=NN(S(C)(=O)=O)C(c3ccc4c(c3)OCO4)C2)cc1 (configuration not stated),i,-175,-265,-158,-259,i,-111,-276
COC(=O)Cc1ccc(NC(=O)c2ccc(C(C)(C)C)cc2)cc1,i,64*,124*,40,77*,100*,79*,74*
O=C(O)c1ccc(N/N=C/c2cc3cc4c(cc3nc2Cl)OCCO4)cc1,i,-103,8,-45,-493,i,nt,-480
COc1ccc(C)c2sc(=NC(=O)c3ccc(C(C)=O)cc3)n(C)c12,i,-251,-20,-99,-359,i,-136,-155
Cc1ccc2[nH]c3c(c2c1)CCCC3NC(=O)CCl (configuration not stated),i,97*,15,43,-262,i,95*,-52
Cc1ccc(C(=O)/C=C/Nc2cccc(O)c2)cc1,i,-70,-194,-9,-109,i,nt,nt
CCOCCCNC(=O)c1ccc2c(c1)N=C(CC)c1cc(Br)ccc1S2,i,78*,88*,74*,-251,i,55*,14
Cc1ccc(NC(=O)c2cc3ccccc3o2)nc1,i,-170,-95,nt,-197,i,-107,nt
COc1cccc(NC(=O)C(=S)NC2CCCCC2)c1,i,-220,-85,-110,-164,i,-91,nt

# From PubChem BioAssay
